The text below walks through data of publication PMC7862700, “An all-to-all approach to the identification of sequence-specific readers for epigenetic DNA modifications on cytosine”.

Holding throughout (test): DAPPL (digital affinity profiling via proximity ligation, sequencing); 10 mM Tris-HCl pH 7.5, 50 mM NaCl, 1 mM DTT, 4% glycerol, room temperature, 30 min; GST-TFs on glutathione beads, 16-mer random dsDNA library, 0.1% formaldehyde crosslink after washing; high values mean tight binding
One assay deals with T1, FLI1 (Homo sapiens, UniProt Q01543 1-452).
T1 sequence: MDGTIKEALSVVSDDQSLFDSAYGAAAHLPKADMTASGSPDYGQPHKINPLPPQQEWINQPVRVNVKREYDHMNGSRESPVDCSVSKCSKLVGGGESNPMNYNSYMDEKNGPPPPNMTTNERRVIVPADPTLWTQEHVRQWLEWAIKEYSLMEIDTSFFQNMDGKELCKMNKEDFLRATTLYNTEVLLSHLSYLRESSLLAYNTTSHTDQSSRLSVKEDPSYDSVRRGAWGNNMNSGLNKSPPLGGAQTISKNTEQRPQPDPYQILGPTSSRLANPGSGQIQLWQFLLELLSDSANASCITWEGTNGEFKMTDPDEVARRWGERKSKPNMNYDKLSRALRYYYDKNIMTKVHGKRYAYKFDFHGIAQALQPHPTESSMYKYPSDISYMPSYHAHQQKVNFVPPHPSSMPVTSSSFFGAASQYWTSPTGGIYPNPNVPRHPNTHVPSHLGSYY
The conditions noted are these: protein: recombinant; tags: N-terminal GST; dsDNA, one strand shown. In outline: (§1)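 Pools were built from human transcription factors expressed in yeast as GST fusions, captured on glutathione beads and DNA-barcoded, along with a tag-only sample. Incubation with 200 nmole of a 16-mer random double-stranded DNA library lasted 30 min at room temperature in Tris/NaCl/DTT/glycerol buffer, and was followed by washing, 0.1% formaldehyde crosslinking, proximity ligation, PCR amplification and Illumina NextSeq500 sequencing. Binding signal is the quotient of each hexamer's read frequency for a factor and its frequency for the tag-only sample.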

The next assay has as its target T2, ELK1 (Homo sapiens, UniProt P19419 1-428).
T2 sequence: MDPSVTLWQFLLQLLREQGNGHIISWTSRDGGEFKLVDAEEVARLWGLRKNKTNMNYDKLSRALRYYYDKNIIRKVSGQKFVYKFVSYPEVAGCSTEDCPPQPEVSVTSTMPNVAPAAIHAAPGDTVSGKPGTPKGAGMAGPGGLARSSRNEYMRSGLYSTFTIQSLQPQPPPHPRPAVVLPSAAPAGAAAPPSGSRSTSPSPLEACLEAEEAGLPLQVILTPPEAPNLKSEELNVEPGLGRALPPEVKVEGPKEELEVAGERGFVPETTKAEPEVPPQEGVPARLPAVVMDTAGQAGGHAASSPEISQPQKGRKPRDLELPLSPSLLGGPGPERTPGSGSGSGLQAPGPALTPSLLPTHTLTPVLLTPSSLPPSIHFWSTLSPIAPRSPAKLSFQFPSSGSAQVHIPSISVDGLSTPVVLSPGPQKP
The conditions noted are these: protein: recombinant; tags: N-terminal GST; dsDNA, one strand shown. In outline: as §1

In a further assay the target is T3, GABPA (Homo sapiens, UniProt Q06546 1-454).
T3 sequence: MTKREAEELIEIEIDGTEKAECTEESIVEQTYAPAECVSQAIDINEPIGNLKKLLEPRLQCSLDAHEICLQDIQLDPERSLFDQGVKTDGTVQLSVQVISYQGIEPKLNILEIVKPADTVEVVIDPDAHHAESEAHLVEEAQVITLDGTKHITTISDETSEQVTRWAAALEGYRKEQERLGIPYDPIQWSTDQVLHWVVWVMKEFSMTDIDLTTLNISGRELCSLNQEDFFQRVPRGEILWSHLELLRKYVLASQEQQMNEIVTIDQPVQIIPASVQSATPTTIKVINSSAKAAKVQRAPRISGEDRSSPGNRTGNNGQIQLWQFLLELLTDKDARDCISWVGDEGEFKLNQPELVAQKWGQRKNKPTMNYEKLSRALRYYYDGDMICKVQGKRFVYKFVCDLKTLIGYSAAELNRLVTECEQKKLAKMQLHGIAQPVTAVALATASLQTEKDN
The conditions noted are these: protein: recombinant; tags: N-terminal GST; dsDNA, one strand shown. In outline: as §1

Another assay has as its target T4, ERG (Homo sapiens, UniProt P11308 1-479).
T4 sequence: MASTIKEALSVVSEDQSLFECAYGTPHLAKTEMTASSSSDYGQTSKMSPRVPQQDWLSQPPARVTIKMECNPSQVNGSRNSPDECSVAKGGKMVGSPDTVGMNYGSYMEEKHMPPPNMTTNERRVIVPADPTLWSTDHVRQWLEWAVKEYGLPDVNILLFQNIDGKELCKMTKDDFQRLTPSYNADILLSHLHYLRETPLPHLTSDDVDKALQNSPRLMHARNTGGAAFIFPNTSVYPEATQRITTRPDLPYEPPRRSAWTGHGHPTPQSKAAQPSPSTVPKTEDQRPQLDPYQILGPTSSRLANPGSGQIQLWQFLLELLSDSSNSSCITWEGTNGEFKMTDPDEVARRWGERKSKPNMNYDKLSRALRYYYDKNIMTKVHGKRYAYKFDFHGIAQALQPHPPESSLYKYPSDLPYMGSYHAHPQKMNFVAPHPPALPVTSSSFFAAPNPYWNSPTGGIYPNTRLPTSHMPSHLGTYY
The following applies: protein: recombinant; tags: N-terminal GST; dsDNA, one strand shown. Put shortly: as §1

The next assay addresses ELF1 (Homo sapiens, UniProt P32519 1-619). The following applies: protein: recombinant; tags: N-terminal GST; dsDNA, one strand shown. Put shortly: as §1
A further assay addresses T5, EHF (Homo sapiens, UniProt Q9NZC4 1-300).
T5 sequence: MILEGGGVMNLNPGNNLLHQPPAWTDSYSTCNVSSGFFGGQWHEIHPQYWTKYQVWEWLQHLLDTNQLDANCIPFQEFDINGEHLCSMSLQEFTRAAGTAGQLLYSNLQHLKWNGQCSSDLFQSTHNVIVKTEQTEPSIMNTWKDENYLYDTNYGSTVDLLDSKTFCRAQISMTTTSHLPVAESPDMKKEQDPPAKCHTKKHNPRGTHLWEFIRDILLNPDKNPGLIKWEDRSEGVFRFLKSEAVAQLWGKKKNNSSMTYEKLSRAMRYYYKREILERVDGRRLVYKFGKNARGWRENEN
The conditions noted are these: protein: recombinant; tags: N-terminal GST; dsDNA, one strand shown. In outline: as §1

Another assay deals with SPI1 (Homo sapiens, UniProt P17947 1-270). The conditions noted are these: protein: recombinant; tags: N-terminal GST; dsDNA, one strand shown. In outline: as §1
For a further assay, the target named is SPIB (Homo sapiens, UniProt Q01892 1-262). The conditions noted are these: protein: recombinant; tags: N-terminal GST; dsDNA, one strand shown. Put shortly:
as §1

The next assay deals with T6, ELK3 (Homo sapiens, UniProt P41970 1-407).
T6 sequence: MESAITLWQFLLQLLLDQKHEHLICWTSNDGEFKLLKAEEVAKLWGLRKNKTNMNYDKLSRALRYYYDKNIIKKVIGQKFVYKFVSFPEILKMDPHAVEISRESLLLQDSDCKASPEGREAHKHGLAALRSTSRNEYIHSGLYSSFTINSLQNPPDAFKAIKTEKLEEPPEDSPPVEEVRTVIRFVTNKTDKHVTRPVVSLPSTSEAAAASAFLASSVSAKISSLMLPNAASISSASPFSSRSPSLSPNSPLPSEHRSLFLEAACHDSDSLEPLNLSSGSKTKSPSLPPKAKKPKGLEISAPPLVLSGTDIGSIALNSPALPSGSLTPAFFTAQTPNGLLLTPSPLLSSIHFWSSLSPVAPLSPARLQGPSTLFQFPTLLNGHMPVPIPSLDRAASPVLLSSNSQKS
The following applies: protein: recombinant; tags: N-terminal GST; dsDNA, one strand shown. Put shortly:
as §1

For a further assay, the target named is T7, FEV (Homo sapiens, UniProt Q99581 1-238).
T7 sequence: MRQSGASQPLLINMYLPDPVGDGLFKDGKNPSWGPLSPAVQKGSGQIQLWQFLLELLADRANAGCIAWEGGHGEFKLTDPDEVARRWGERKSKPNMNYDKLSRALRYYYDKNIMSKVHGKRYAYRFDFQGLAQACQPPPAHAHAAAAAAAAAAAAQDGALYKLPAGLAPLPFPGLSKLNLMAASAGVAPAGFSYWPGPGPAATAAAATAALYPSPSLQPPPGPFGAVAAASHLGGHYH
The following applies: protein: recombinant; tags: N-terminal GST; dsDNA, one strand shown. Put shortly: as §1

The target of the next assay is ETV5 (Homo sapiens, UniProt P41161 1-510). The conditions noted are these: protein: recombinant; tags: N-terminal GST; dsDNA, one strand shown. In outline: as §1
Chain of ETV5 (P41161 whole entry): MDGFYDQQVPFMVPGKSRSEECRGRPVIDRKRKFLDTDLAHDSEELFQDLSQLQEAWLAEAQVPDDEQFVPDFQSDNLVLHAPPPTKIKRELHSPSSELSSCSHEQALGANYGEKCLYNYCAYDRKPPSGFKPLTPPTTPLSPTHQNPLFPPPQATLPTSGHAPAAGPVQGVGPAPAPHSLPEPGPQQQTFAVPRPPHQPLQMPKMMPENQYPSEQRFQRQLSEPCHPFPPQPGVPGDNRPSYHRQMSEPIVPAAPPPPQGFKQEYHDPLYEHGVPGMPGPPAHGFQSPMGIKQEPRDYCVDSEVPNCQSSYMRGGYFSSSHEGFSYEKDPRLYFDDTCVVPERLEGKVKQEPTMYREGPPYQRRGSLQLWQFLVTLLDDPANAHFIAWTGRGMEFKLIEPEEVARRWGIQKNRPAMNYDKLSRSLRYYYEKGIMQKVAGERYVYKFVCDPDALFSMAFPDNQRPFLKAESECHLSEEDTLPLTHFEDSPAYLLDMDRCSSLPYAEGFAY
In a further assay the target is HSF1 (Homo sapiens, UniProt Q00613 1-529). The conditions noted are these: protein: recombinant; tags: N-terminal GST; chain copies: 3; dsDNA, one strand shown. Put shortly: as §1
Chain of HSF1 (Q00613 whole entry): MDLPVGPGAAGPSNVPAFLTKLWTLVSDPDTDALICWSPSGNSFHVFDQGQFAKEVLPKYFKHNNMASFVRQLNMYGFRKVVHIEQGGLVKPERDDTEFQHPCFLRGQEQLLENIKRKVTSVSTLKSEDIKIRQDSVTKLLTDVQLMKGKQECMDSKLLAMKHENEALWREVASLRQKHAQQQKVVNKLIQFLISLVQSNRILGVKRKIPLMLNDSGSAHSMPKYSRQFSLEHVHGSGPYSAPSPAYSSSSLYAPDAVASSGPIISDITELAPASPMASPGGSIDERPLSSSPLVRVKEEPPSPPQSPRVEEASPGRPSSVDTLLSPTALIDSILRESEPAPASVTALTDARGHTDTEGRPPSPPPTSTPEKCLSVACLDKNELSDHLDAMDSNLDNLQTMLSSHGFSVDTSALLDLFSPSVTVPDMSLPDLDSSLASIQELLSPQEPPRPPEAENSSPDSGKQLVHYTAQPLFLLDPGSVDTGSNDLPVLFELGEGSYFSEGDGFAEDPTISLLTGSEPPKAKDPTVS
The target in another assay is T8, SPIC (Homo sapiens, UniProt Q8N5J4 1-248).
T8 sequence: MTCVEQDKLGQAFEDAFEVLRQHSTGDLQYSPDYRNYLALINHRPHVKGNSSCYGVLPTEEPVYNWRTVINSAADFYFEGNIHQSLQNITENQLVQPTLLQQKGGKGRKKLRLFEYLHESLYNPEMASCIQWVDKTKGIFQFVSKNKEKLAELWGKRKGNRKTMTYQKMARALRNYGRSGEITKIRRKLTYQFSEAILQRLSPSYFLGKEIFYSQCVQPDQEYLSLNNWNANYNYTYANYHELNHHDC
The following applies: protein: recombinant; tags: N-terminal GST; dsDNA, one strand shown. In outline: as §1

Another assay concerns the target ELF4 (Homo sapiens, UniProt Q99607 1-663). The conditions noted are these: protein: recombinant; tags: N-terminal GST; dsDNA, one strand shown. Put shortly: as §1
For a further assay, the target named is T9, ELK4 (Homo sapiens, UniProt P28324-2 1-405).
T9 sequence: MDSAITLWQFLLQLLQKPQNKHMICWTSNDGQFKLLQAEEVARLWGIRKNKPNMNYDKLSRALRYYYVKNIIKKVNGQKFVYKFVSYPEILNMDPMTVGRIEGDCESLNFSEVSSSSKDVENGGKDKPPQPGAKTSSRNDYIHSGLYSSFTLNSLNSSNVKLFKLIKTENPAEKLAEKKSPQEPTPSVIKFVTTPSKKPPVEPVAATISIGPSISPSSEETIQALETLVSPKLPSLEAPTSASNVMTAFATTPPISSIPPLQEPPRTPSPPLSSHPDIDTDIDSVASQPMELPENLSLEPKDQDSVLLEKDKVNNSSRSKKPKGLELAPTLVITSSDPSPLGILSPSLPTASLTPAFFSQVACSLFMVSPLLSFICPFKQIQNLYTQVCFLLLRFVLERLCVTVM
The following applies: protein: recombinant; tags: N-terminal GST; dsDNA, one strand shown. Put shortly:
as §1

Another assay addresses T10, ETV2 (Homo sapiens, UniProt O00321 1-342).
T10 sequence: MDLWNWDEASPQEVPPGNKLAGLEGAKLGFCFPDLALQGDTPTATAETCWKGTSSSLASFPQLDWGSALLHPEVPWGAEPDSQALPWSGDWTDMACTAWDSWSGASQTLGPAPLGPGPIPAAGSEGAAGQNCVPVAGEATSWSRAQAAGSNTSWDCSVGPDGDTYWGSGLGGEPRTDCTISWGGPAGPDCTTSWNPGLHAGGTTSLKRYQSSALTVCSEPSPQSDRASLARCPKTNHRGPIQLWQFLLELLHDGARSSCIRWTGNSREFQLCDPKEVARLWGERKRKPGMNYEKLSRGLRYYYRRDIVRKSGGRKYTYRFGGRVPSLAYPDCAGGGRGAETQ
The conditions noted are these: protein: recombinant; tags: N-terminal GST; dsDNA, one strand shown. Put shortly: as §1

Another assay has as its target T11, ELF3 (Homo sapiens, UniProt P78545 1-371).
T11 sequence: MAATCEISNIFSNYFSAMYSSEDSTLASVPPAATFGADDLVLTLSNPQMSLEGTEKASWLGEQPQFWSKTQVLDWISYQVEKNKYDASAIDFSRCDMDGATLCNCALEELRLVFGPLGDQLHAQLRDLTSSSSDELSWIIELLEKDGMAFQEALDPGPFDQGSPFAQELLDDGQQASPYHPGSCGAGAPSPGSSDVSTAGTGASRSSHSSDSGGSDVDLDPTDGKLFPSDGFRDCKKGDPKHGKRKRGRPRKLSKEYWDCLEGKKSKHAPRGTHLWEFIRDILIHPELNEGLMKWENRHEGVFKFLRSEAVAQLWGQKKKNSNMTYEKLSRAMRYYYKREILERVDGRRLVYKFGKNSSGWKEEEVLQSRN
The conditions noted are these: protein: recombinant; tags: N-terminal GST; dsDNA, one strand shown. In outline:
as §1

A further assay has as its target CRX (Homo sapiens, UniProt O43186 1-299). The following applies: protein: recombinant; tags: N-terminal GST; dsDNA, one strand shown. In outline:
as §1

For the next assay, the target named is ETV1 (Homo sapiens, UniProt P50549 1-477). The conditions noted are these: protein: recombinant; tags: N-terminal GST; dsDNA, one strand shown. In outline:
as §1

Chain of CRX (O43186 whole entry): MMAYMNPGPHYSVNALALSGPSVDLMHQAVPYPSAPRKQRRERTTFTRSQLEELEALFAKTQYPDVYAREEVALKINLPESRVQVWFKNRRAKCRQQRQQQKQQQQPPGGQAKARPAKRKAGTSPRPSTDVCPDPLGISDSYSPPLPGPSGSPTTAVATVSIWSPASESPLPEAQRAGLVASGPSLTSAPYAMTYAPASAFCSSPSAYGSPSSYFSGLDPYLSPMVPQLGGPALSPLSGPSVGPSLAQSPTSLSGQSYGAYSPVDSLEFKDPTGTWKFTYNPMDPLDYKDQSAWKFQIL
Chain of ETV1 (P50549 whole entry): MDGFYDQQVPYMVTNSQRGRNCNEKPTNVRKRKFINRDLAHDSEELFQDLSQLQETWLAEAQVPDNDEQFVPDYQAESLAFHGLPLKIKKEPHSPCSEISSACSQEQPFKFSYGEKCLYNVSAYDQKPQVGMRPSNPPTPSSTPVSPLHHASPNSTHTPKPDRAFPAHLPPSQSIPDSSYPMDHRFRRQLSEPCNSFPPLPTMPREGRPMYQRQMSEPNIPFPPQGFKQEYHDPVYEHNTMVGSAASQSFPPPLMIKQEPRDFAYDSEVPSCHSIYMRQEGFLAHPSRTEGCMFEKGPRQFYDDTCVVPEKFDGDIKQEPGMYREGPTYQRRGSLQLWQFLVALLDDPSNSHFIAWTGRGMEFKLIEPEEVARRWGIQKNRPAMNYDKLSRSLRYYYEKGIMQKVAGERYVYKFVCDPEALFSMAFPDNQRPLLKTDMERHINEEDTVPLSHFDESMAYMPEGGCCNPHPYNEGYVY
Chain of ELF4 (Q99607 whole entry): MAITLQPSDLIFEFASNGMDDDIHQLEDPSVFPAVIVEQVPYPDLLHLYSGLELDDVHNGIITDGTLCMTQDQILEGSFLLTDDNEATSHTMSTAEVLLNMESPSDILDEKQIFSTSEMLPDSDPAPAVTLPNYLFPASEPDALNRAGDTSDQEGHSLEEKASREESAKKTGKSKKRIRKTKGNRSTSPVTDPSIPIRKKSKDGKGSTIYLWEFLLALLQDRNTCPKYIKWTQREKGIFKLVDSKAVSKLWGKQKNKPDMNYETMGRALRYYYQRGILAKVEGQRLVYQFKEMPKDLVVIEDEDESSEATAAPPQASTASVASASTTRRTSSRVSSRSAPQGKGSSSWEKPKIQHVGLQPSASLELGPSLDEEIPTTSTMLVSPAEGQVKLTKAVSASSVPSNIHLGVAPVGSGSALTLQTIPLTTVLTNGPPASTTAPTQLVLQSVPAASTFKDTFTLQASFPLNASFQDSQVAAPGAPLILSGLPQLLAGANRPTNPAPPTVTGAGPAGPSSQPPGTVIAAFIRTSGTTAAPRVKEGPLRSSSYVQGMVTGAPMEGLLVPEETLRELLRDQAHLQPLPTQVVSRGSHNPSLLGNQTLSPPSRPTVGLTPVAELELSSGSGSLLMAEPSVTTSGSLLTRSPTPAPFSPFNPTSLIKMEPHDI
Chain of SPIB (Q01892 whole entry): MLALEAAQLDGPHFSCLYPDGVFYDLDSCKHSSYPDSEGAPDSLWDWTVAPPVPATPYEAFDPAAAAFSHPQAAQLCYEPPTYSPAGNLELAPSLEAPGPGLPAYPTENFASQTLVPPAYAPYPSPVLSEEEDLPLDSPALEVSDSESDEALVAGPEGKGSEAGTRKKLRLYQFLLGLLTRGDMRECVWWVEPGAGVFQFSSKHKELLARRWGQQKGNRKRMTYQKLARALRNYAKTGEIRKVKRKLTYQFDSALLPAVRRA
Chain of ELF1 (P32519 whole entry): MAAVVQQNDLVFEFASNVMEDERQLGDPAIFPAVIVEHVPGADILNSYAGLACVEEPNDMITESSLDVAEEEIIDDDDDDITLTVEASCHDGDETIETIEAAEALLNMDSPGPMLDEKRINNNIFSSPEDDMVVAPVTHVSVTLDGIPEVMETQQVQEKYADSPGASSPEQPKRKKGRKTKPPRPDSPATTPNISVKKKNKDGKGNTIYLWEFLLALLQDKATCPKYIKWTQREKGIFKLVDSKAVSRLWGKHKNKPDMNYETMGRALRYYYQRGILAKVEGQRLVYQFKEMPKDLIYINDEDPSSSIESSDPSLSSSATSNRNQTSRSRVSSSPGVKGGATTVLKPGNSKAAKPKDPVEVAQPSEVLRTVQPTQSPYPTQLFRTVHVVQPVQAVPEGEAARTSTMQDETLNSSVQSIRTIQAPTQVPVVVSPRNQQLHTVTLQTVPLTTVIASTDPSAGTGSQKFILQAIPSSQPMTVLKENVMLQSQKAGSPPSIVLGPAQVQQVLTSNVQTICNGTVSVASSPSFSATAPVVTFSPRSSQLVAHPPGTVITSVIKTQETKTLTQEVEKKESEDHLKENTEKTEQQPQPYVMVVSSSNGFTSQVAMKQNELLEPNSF

Take CTCAGC: the binding signal is 1.15 fold enrichment (6-mer frequency, TF over GST control) in the assay with FLI1; 1.22 fold enrichment (6-mer frequency, TF over GST control) with ELK1; 1.38 fold enrichment (6-mer frequency, TF over GST control) in the assay with GABPA; 1.24 fold enrichment (6-mer frequency, TF over GST control) with ERG; 1.3 fold enrichment (6-mer frequency, TF over GST control) with ELF1; 1.28 fold enrichment (6-mer frequency, TF over GST control) with EHF. Besides, the binding signal with SPI1 was 1.23 fold enrichment (6-mer frequency, TF over GST control); with SPIB, 1.35 fold enrichment (6-mer frequency, TF over GST control); with ELK3, 1.12 fold enrichment (6-mer frequency, TF over GST control); with FEV, 1.3 fold enrichment (6-mer frequency, TF over GST control); with ETV5, 1.11 fold enrichment (6-mer frequency, TF over GST control); in the assay with HSF1, 1.1 fold enrichment (6-mer frequency, TF over GST control). Besides, the binding signal in the assay with SPIC is 1.16 fold enrichment (6-mer frequency, TF over GST control); with ELF4, 1.27 fold enrichment (6-mer frequency, TF over GST control); with ELK4 it was 1.24 fold enrichment (6-mer frequency, TF over GST control); in the assay with ETV2 it was 1.31 fold enrichment (6-mer frequency, TF over GST control); in the assay with ELF3 it was 1.2 fold enrichment (6-mer frequency, TF over GST control); with CRX it was 1.31 fold enrichment (6-mer frequency, TF over GST control). Also, the binding signal with ETV1 is 1.28 fold enrichment (6-mer frequency, TF over GST control).
